According to PubChem BioAssay (NCI):
This is part of a sample that, as a whole, favours compounds with a hit. Of some 83,000 tested, about 20% had one in any assay.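 In brief: 96-well plates, 48 h treatment, single concentration, percent growth endpoint.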 Unmarked numbers belong to inactive results. Active and inactive are the calls of the source. How the source made its calls: active means growth percent below 10; inactive means the rest.

What was measured:
Experiment in all cases: NCI-60 one-dose screen, 48 h (100 = growth as untreated, 0 = no growth, -100 = all killed)
Conditions in all cases: 10 µM unless noted
[1] = system: NCI-H23 lung
[2] = system: NCI-H226 lung
[3] = system: NCI-H322M lung
[4] = system: HOP-62 NSCLC
[5] = system: NCI-H460 lung
[6] = system: HOP-92 NSCLC
[7] = system: NCI-H522 lung
[8] = system: A549/ATCC NSCLC
[9] = system: 786-0 renal
[10] = system: COLO 205 colon

SMILES	growth [1]	growth [2]	growth [3]	growth [4]	growth [5]	growth [6]	growth [7]	growth [8]	growth [9]	growth [10]
CN(CCCNC(=O)Cc1ccc2ccc3cccc4ccc1c2c34)CCCNc1cc(-c2ccc3ccccc3c2)nc2ccccc12	-82.1% (active)	-39.5% (active)	-83.2% (active)	-85.9% (active)	-73.9% (active)	-88.8% (active)	-42.9% (active)	1.17% (active)	-80.2% (active)	-77.3% (active)
COc1ccc(C2=CN3CC=CC3CC2=O)cc1 (stereo not given)	97.8%	98%	108%	91.1%	106%	107%	85.2%	87.4%	88.8%	102%
CCNC(=O)Oc1ccc(/C(=C(/C)Cc2ccc(OC)cc2)c2ccc(OCCN3CCCCC3)cc2)cc1	87.7%	86.5%	89.2%	91.5%	35.7%	44.4%	72.8%	62%	72.6%	20.9%
CCC1S/C(=N\N=C(\C)c2cc3cc(Cl)ccc3o2)N(c2ccccc2)C1=O (stereo not given)	90.7%	113%	82.4%	100%	122%	71%	160%	132%	85.8%	118%
COC(=O)c1c2c(c(C)[n+]([O-])c1C)C(=O)C(NCc1cccc(Cl)c1)=CC2=O	14.7%	79.8%	1.86% (active)	41.6%	10.1%	38%	-10.4% (active)	6.34% (active)	39.5%	-50.3% (active)
C=C(C)[C@@H]1CC[C@]2(C)[C@H](CC=C3[C@@H]4CC(C)(C)CC[C@]4(CO)CC[C@]32C)[C@@]1(C)CCCN	68.7%	95.9%	54.6%	63.9%	-93.2% (active)	42.5%	-40.1% (active)	-71% (active)	32.6%	-56.8% (active)
COc1cc(-c2nc3sccn3c2-c2ccnc(NCCNS(=O)(=O)c3ccc(Cl)cc3)n2)ccc1F	18.7%	8.63% (active)	70.4%	34.7%	42.2%	78.8%	1.16% (active)	30%	61.8%	33.8%
NS(=O)(=O)c1ccc(NC(=O)/C(=C\c2ccc(Cl)cc2Cl)NC(=O)c2ccccc2)cc1	107%	103%	102%	95.7%	105%	87%	80.3%	105%	104%	110%
COc1cccc(CNc2c3ccccc3nc3ccccc23)c1	37.3%	48.1%	44%	46.5%	10%	25.5%	61.7%	30.2%	37.3%	9.63% (active)
Cc1cccc(N2CCC(=O)NC2=S)c1	98.5%	97.3%	101%	110%	104%	105%	97%	99.1%	103%	119%
COc1ccc(CNc2c3ccccc3nc3ccccc23)c(OC)c1	34.9%	46.3%	40%	47.2%	16.6%	-13.6% (active)	40.6%	35.2%	39.1%	24.6%
CC1(C)NCCC[C@]2(C)[C@H]3CC[C@H]4[C@H]5[C@H](C(=O)/C=C/c6cccnc6)CCC[C@]5(CO)CC[C@@]4(C)[C@]3(C)CC[C@@H]12	77.6%	96.2%	85.5%	97.3%	10.9%	48.1%	88%	67%	83.8%	-72.9% (active)
O=C1NC(=O)/C(=C/c2c(-c3ccccc3)nc3sc(COc4ccccc4)nn23)S1	86%	93.5%	96%	102%	102%	66.4%	83.6%	96.6%	81.6%	132%
Cc1nc2c(=O)nc3s/c(=C\c4ccco4)c(=O)n3c2nc1C	96.8%	97%	93.5%	94.8%	101%	85.8%	85.1%	81.2%	97.1%	116%
NC1(CO)COC(c2ccccc2)OC1 (stereo not given)	109%	103%	100%	104%	108%	96.7%	87.1%	101%	106%	107%
O=C(O)COc1ccc(Cl)c(Cl)c1	99%	94.1%	120%	100%	109%	90.2%	102%	107%	104%	115%
